Source: ChEMBL document CHEMBL1961873, “Compounds: GSK PKIS; Assays: Nanosyn kinase panel” (2012)

How the values were obtained:
[1] = target: Mitogen-activated protein kinase kinase kinase kinase 4 (Homo sapiens) (UniProt O95819); settings: at 1 µM;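 also: reported figure is an averaged inhibition value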
[2] = target: Dual specificity mitogen-activated protein kinase kinase 1 (Homo sapiens) (UniProt Q02750); settings: at 0.1 µM
[3] = target: Dual specificity mitogen-activated protein kinase kinase 1 (Homo sapiens) (UniProt Q02750); settings: at 1 µM
[4] = target: Misshapen-like kinase 1 (Homo sapiens) (UniProt Q8N4C8); settings: at 0.1 µM
Chain of Misshapen-like kinase 1 (Homo sapiens) (Q8N4C8 whole entry, looked up): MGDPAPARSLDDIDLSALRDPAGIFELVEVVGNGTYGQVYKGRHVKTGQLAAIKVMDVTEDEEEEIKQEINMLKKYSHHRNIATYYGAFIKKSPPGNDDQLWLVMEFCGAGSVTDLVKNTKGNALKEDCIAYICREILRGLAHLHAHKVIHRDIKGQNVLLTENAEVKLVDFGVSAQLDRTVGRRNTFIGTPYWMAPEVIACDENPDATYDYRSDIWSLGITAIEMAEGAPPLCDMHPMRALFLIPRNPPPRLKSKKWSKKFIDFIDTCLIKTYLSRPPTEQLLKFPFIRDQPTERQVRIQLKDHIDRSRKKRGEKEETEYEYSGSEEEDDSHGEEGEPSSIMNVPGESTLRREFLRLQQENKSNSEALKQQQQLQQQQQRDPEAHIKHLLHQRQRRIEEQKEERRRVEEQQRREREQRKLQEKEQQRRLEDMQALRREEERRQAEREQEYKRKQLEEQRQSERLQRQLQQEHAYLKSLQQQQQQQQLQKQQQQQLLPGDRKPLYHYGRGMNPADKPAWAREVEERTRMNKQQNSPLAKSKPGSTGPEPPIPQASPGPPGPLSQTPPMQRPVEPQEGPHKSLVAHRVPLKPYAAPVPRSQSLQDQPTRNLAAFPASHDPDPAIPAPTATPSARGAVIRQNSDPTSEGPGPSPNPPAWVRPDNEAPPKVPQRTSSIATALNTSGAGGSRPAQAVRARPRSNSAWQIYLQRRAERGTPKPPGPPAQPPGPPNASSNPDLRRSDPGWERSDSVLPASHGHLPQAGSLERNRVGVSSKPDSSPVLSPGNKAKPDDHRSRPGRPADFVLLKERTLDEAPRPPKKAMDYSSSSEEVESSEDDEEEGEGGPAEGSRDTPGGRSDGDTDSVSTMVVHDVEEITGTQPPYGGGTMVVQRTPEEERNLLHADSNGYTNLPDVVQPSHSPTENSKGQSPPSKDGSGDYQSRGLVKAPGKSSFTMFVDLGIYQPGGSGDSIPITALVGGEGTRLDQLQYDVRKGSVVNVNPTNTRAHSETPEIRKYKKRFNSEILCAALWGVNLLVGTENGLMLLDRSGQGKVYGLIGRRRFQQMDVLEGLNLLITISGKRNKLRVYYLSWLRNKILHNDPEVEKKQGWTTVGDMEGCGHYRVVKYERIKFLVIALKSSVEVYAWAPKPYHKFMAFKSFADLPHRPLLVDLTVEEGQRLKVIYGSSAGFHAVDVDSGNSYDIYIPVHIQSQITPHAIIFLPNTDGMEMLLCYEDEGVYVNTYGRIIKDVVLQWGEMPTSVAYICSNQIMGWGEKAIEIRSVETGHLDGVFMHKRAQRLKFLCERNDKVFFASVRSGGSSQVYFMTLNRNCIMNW

[5] = target: Misshapen-like kinase 1 (Homo sapiens) (UniProt Q8N4C8); settings: at 1 µM
[6] = target: T1, Serine/threonine-protein kinase 4 (Homo sapiens) (UniProt Q13043); settings: at 0.1 µM
T1 sequence (whole entry): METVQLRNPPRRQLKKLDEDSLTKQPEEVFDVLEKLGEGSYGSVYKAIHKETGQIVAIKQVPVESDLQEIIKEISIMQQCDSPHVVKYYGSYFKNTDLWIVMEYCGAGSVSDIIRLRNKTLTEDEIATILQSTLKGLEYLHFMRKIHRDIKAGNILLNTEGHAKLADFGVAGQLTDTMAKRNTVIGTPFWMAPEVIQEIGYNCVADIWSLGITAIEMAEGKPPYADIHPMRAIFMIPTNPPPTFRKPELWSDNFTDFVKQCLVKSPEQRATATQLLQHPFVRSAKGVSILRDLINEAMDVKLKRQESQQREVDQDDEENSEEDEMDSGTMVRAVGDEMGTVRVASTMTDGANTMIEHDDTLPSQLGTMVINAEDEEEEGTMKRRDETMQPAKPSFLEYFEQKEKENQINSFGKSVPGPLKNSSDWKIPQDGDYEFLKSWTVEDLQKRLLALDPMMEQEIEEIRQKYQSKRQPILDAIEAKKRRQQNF

[7] = target: T1, Serine/threonine-protein kinase 4 (Homo sapiens); settings: at 1 µM
[8] = target: T2, Serine/threonine-protein kinase 3 (Homo sapiens) (UniProt Q13188); settings: at 0.1 µM
T2 sequence (whole entry): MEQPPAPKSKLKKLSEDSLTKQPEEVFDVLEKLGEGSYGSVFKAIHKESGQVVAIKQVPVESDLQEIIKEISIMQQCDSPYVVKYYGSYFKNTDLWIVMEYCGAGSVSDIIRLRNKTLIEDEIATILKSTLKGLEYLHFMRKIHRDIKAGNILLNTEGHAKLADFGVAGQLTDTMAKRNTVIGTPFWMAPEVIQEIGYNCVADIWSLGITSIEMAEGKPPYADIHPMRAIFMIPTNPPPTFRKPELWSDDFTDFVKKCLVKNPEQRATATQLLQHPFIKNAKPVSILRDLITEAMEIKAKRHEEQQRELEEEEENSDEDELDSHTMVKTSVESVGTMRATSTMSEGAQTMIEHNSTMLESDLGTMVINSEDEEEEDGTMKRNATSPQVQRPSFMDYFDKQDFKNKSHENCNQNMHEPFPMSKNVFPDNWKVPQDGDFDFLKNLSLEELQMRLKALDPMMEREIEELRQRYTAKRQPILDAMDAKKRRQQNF

[9] = target: T2, Serine/threonine-protein kinase 3 (Homo sapiens); settings: at 1 µM
[10] = target: Serine/threonine-protein kinase 26 (Homo sapiens) (UniProt Q9P289); settings: at 0.1 µM
Chain of Serine/threonine-protein kinase 26 (Homo sapiens) (Q9P289 2-416 limits assumed): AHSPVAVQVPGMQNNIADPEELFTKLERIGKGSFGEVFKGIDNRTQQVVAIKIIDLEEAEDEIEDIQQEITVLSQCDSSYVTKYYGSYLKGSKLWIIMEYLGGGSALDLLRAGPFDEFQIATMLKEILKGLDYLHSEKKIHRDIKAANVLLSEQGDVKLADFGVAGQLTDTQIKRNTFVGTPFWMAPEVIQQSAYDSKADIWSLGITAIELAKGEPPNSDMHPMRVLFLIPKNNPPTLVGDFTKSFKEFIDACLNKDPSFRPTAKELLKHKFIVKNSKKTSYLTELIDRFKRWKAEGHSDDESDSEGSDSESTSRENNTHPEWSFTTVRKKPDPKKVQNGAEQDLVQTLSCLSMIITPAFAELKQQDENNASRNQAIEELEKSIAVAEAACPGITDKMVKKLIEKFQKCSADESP

Chain of Dual specificity mitogen-activated protein kinase kinase 1 (Homo sapiens) (Q02750 whole entry): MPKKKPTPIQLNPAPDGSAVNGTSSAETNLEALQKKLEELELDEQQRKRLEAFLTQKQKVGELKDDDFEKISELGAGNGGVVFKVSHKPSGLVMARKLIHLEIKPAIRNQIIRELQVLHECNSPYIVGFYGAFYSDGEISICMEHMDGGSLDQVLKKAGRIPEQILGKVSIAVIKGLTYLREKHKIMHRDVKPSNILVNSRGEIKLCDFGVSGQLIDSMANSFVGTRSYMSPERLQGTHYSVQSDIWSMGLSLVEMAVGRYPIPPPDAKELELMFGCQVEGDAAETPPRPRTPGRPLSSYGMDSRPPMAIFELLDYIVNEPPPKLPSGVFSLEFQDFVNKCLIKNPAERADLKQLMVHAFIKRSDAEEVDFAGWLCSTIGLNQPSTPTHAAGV
Chain of Mitogen-activated protein kinase kinase kinase kinase 4 (Homo sapiens) (O95819 2-1239 limits assumed): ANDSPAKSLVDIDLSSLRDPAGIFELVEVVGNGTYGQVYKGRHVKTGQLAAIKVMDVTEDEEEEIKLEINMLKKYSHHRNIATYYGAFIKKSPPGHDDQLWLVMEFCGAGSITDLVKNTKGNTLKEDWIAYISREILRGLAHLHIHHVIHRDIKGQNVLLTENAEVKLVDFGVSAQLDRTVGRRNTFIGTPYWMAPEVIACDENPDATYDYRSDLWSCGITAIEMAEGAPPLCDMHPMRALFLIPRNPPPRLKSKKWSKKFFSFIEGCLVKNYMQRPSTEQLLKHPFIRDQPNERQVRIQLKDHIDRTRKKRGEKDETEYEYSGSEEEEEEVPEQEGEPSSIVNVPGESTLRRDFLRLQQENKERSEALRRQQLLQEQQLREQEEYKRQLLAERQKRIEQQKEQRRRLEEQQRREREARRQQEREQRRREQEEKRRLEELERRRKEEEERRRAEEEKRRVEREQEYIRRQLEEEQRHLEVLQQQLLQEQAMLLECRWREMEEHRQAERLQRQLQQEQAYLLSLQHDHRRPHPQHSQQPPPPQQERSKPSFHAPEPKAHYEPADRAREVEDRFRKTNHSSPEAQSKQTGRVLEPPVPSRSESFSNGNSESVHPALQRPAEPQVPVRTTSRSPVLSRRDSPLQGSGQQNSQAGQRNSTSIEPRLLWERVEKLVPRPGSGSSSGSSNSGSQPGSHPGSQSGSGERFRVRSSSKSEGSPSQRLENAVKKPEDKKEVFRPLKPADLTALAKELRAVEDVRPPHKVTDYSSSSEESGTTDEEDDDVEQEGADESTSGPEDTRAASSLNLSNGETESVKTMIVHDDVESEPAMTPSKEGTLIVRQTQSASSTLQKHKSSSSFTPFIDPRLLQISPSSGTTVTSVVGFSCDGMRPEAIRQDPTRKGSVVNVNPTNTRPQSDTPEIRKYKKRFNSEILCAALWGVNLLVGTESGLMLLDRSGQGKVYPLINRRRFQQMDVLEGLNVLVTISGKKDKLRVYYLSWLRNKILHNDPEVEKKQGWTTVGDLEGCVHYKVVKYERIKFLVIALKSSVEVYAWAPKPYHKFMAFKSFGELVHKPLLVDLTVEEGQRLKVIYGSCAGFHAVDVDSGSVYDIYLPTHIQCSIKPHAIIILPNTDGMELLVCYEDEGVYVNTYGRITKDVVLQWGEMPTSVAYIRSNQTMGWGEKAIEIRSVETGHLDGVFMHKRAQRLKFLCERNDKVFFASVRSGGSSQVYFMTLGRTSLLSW

Row | Compound | inhibition [1] | inhibition [2] | inhibition [3] | inhibition [4] | inhibition [5] | inhibition [6] | inhibition [7] | inhibition [8] | inhibition [9] | inhibition [10]
1 | c1ccc(Nc2ncc(-c3ccccc3)o2)cc1 | 25.9% | 5.07% | 4.19% | 6.17% | 19% | 2.36% | 4.87% | 4.89% | 6.36% | -1.38%
2 | NS(=O)(=O)c1ccc(N/N=C2\C(=O)Nc3ccc(Cl)cc32)cc1 | 75.5% | 5.27% | 5.11% | 18.5% | 65.7% | 21.2% | 67.5% | 16.8% | 56.9% | 1.38%
3 | CS(=O)(=O)CCNCc1nc(-c2ccc3ncnc(Nc4ccc(OCc5cccc(C(F)(F)F)c5)cc4)c3c2)cs1 | 3.34% | 1.13% | 0.13% | 2.9% | 4.39% | 3.31% | 6.13% | 4.17% | 6.28% | -0.02%
4 | Cc1ccc2c(c1)/C(=N/Nc1ccc(S(N)(=O)=O)cc1)C(=O)N2 | 72.3% | 0.13% | 1.05% | 16.2% | 61.8% | 16.4% | 65.9% | 11% | 55% | 0.66%
5 | COC(=O)c1ccc2c(c1)C(=Cc1cc(Br)c(O)c(Br)c1)C(=O)N2 | 84.7% | 3.31% | 5.79% | 26.4% | 75.2% | 3.54% | 19% | 4.78% | 19.5% | 1.49%
6 | c1ccc(Cc2nc3ccc(Nc4ncnc5ccccc45)cc3[nH]2)cc1 | 10% | 2.72% | 2.98% | 4.23% | 9.55% | 4.48% | 8.56% | 5.09% | 8.29% | -0.58%
7 | OCc1ccc(-c2nc(-c3ccccn3)c(-c3ccc4c(c3)OCO4)[nH]2)cc1 | 6.4% | 5.12% | 4.13% | 5.77% | 7.23% | 6.59% | 6.27% | 8.49% | 4.84% | -1.45%
8 | NS(=O)(=O)c1cccc(Nc2cc(-c3ccc(F)cc3)n[nH]2)c1 | 69.9% | 5.05% | 3.82% | 14.6% | 59.5% | 8.09% | 16.1% | 7.41% | 13.4% | -0.02%
9 | CN(C)C(=O)O[C@@H]1CN[C@@H](C#Cc2cc3ncnc(Nc4ccc(OCc5cccc(F)c5)c(Cl)c4)c3s2)C1 | 6.27% | -0.21% | 0.83% | 2.49% | 6.17% | -1.32% | 0.53% | -2.45% | -0.68% | 0.14%
10 | CN(C)c1cc2c(Nc3ccc4c(cnn4Cc4ccccc4)c3)ncnc2cn1 | 6.51% | 3.44% | 2.77% | 3.28% | 4.78% | 3.03% | 1.68% | 4.54% | 2.67% | -1.9%
11 | CCn1c(-c2nonc2N)nc2c(C#CC(C)(C)O)nc(OCCNC)cc21 | 6.25% | 3.55% | 3.92% | 5.45% | 5.87% | 3.15% | 6.97% | 5.27% | 7.27% | -3.54%
12 | COc1cc2ncnc(Nc3ccc(C)c(O)c3)c2cc1OC | 21.4% | 6.11% | 5.54% | 9.75% | 18% | 5.24% | 9.47% | 5.84% | 8.26% | -1.09%
13 | Oc1cccc(-c2nc(-c3ccccc3)[nH]c2-c2ccncc2)c1 | 11.6% | 5.08% | 4.94% | 5.57% | 8.96% | 5.39% | 8.96% | 5.44% | 7.6% | 0.83%
14 | CC(C)c1ccc2c(c1)NC(=O)/C2=N/Nc1ccc(S(N)(=O)=O)cc1 | 62.3% | 0.83% | 1.72% | 10.1% | 48.9% | 1.52% | 11.2% | 1.12% | 9.13% | -0.9%
15 | Cc1cc(Cl)cc2c1NC(=O)C2=NNc1ccc(S(N)(=O)=O)cc1 | 56.5% | 3.39% | 2.09% | 10% | 42.5% | 4.01% | 7.11% | 3.69% | 6.48% | 0.59%
16 | CC(C)c1ccc(Nc2nccc(-c3cnn4ncccc34)n2)cc1 | 18.7% | 2.79% | 9.57% | 3.97% | 14.6% | 4.71% | 20.1% | 5.07% | 18.6% | 0.23%
17 | COc1cc2ncnc(Nc3ccc4c(cnn4Cc4ccccc4)c3)c2cc1OC | 9.55% | 3.32% | 2.12% | 7.38% | 9.64% | 3.42% | 7.03% | 2.19% | 5.68% | -0.63%

Row | Compound | inhibition [1] | inhibition [2] | inhibition [3] | inhibition [4] | inhibition [5] | inhibition [6] | inhibition [7] | inhibition [8] | inhibition [9] | inhibition [10]
18 | CCS(=O)(=O)c1ccc(OC)c(Nc2ncc(-c3cccc(OC)c3)o2)c1 | 25.9% | 2.58% | 3.57% | 5.68% | 16.8% | 6.63% | 10.6% | 6.69% | 7.22% | -1.42%
19 | CN1CCN(C(=O)c2ccc(NC(=O)Nc3ccc(N(C)c4ccnc(Nc5ccc(CS(C)(=O)=O)cc5)n4)cc3)cc2)CC1 | 58.6% | 1.05% | 10.8% | 7.54% | 42.4% | 16.1% | 60.9% | 6.27% | 28.3% | 1.7%
20 | C[C@@H](Oc1cc(-n2cnc3ccc(OC[C@@H](O)CO)cc32)sc1C(N)=O)c1ccccc1Cl | 4.28% | -0.54% | 0.3% | -1.25% | 2.89% | 3.22% | 34.1% | 2.75% | 25.7% | -0.27%
21 | O=C(Nc1ccc(Oc2ccc3[nH]c(NC(=O)c4ccco4)nc3c2)cc1)Nc1cc(C(F)(F)F)ccc1F | 5.1% | 0.55% | 1.24% | 0.49% | -0.52% | -0.01% | 0.17% | -1.13% | -0.98% | 0.66%
22 | NS(=O)(=O)c1ccc(NC=C2C(=O)Nc3ccc4ncsc4c32)cc1 | 79% | 17.5% | 68.3% | 62.9% | 78.9% | 74.5% | 80.4% | 73.1% | 78.2% | 62.1%
23 | CCn1c(-c2nonc2N)nc2ccc(F)cc21 | 9.77% | 9.94% | 7.03% | 6.88% | 9.59% | 5.88% | 5.97% | 6.38% | 6.55% | -1.73%
24 | Nc1nccc(-c2c(-c3ccc(F)cc3)ncn2CCCN2CCOCC2)n1 | 8.06% | 5.23% | 4.45% | 5.84% | 7.98% | 3.71% | 5.25% | 4.5% | 5.71% | -0.66%
25 | N#Cc1c(NC(=O)c2ccccc2F)sc2c1CCCC2 | -0.82% | 0.34% | -0.71% | -1.75% | -2.13% | -0.37% | 3.02% | -3.35% | 1.41% | -0.08%
26 | COC(=O)Nc1nc2cc(Oc3ccc(NC(=O)Nc4cccc(Br)c4)cc3)ccc2[nH]1 | 5.51% | 5.03% | 4% | 4.61% | 5.66% | 3.52% | 2.71% | 3.41% | 3.92% | 0.49%
27 | COc1cc(Nc2nccc(-c3cnn4ncccc34)n2)cc(OC)c1 | 78.9% | 3.92% | 26.4% | 20.6% | 71.9% | 5.52% | 35.6% | 5.54% | 29.6% | 0.99%
28 | O=C1Nc2ccccc2/C1=C/Nc1ccc2[nH]c(=O)[nH]c2c1 | 75.4% | 8.19% | 6.88% | 17.4% | 64.3% | 18.1% | 67.2% | 15.5% | 59.4% | -1.35%
29 | CS(=O)(=O)Nc1cccc(-c2ccc3c(NC(=O)C4CC4)n[nH]c3c2)c1 | 6.35% | 0.37% | 0.96% | 1.34% | 6.69% | 3.33% | 4.09% | 3.45% | 4.09% | -3.32%
30 | Cc1ccc(Nc2ccnc(Nc3cccc(C(N)=O)c3)n2)cc1O | 28.9% | 4.22% | 4.94% | 6.27% | 22% | 5.18% | 12.2% | 4.59% | 10.1% | 0.27%
31 | COc1ccc2ncnc(Nc3ccc(OCc4ccccc4)cc3)c2c1 | 7.18% | 3.95% | 2.41% | 3.65% | 4.24% | 1.92% | 4.04% | 1.62% | 3.92% | -1.91%
32 | CN(C)CCCn1c(-c2nonc2N)nc2cnccc21 | 6.52% | 4.6% | 3.75% | 5.65% | 6.29% | 4.23% | 4.03% | 3.78% | 4.52% | -1.82%
33 | Nc1nccc(C#Cc2cncnc2Nc2ccc(OCc3cccc(F)c3)c(Cl)c2)n1 | 5.46% | 2.67% | 4.4% | 6.95% | 6.41% | 6.4% | 10.4% | 6.63% | 7.32% | -1.78%
